# PubChem BioAssay
# Values without a mark were called inactive. Active and inactive are the calls of the source.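 How the source made its calls, unless noted: active means mean inhibition above 46.68%, the untreated control wells mean plus 3 SD; inactive means the rest.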
# Experiments:
# [1] = biological target: Nuclear receptor coactivator 1 (Homo sapiens) (UniProt Q15788); test: NCOA1 GAL4-fusion reporter inhibition – cell-based, luminescence, quadruplicate, confirmation (AID 588820); details: HEK293 GAL4-SRC1 luciferase reporter, at 3.6 µM, hits give high values;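 further: 0% = DMSO wells and 100% = gossypol 36 µM treated wells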
# [2] = repression of VP16-driven luciferase reporter – cell-based, luminescence, high throughput, counter-screen for SRC1 inhibitor project (AID 588824; in the data active means inhibition above about 25%); details: cell-based VP16 transactivation luciferase luminescence; at 3.6 µM; hits give high values
# Chain of Nuclear receptor coactivator 1 (Homo sapiens) (Q15788 whole entry, looked up, the tested form may be a part): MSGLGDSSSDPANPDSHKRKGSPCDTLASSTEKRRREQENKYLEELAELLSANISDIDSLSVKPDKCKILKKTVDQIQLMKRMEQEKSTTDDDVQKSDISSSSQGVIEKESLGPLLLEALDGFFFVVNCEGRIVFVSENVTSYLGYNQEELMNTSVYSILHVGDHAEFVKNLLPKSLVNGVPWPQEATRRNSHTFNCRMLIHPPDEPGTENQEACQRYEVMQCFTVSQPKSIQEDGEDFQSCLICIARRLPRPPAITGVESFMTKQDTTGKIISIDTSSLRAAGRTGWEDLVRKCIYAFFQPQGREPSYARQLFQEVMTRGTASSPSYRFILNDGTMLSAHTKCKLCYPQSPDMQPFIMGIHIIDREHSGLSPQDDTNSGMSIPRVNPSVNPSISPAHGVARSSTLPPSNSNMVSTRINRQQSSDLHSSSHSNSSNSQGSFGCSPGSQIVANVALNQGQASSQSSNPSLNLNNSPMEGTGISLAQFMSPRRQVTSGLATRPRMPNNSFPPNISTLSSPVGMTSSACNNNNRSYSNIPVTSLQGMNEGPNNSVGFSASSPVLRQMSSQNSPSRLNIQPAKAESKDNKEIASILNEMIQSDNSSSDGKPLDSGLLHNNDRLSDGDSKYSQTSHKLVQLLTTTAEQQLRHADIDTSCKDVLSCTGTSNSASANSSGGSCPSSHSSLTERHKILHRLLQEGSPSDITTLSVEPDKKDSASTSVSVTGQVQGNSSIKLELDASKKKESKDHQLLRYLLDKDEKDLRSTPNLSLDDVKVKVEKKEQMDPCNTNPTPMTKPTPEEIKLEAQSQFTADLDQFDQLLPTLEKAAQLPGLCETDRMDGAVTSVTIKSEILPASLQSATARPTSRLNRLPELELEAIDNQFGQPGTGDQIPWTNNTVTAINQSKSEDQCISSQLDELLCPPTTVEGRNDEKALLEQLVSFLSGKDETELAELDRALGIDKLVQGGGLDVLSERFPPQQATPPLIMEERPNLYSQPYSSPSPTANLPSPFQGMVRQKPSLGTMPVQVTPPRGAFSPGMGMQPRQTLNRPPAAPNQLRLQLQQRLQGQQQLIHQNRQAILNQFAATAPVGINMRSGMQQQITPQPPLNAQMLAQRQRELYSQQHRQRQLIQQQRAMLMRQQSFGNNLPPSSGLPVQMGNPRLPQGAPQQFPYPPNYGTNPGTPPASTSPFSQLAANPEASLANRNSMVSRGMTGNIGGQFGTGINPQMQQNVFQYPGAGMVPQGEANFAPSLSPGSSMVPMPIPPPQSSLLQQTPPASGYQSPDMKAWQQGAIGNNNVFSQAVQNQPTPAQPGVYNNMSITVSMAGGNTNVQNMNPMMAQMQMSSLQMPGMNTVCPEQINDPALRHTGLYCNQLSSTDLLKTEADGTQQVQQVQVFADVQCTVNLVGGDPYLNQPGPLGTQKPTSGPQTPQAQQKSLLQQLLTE
Compound,inhibition [1] [%],inhibition [2]
C=CCc1ccccc1OCC(=O)N/N=C/c1ccc(OC(C)=O)cc1OC(C)=O,16.6,-4.05%
OC(CN1CCN(c2cccc(Cl)c2)CC1)c1ccccc1 (stereo not given),-16.2,-6.51%
CN(CC(=O)Nc1c(Cl)cccc1Cl)C(=O)CNC(=O)c1ccc2ccccc2c1,-23.2,-11.1%
O=C(CSc1nc(-c2cccs2)cc(C(F)(F)F)n1)Nc1cc(OCC(F)(F)C(F)F)cc([N+](=O)[O-])c1,17.1,-0.51%
CC(=O)N1CN(C2CCCC2)Cc2c1sc1c2CCCC1,6.63,14.4%
CN1CCN(C(=O)CCN2C(=O)/C(=C/c3cccc(Br)c3)SC2=S)CC1,10.7,16.9%
CCN(CC(=O)Nc1ccc(NC(C)=O)cc1)C(=O)Cc1ccc(S(=O)(=O)N2CCOCC2)s1,6.3,8.19%
Cc1ccc(NC(=O)c2cnc(N3CCN(c4ccccn4)CC3)c3ccccc23)c(Br)c1,-15.2,17.7%
COc1ccc(CCC(=O)Nc2ccc(Cl)c(S(=O)(=O)N3CCCC3)c2)cc1,12.1,27.8% (active)
O=C(CSc1nc2ccccc2[nH]1)Nc1cccc(S(=O)(=O)N2CCOCC2)c1,3.06,-4.53%
COc1ccc(OCC(=O)Nc2ccc3c(c2)n(C)c(=O)n3C)cc1,-14.2,-5.89%
CCN(c1ccccc1)S(=O)(=O)c1cc(C(=O)Nc2ccc(Br)cc2)ccc1F,16.9,23.2%
CCOc1cccc(C(=O)Nc2nc(-c3ccc(S(=O)(=O)N4CCOCC4)cc3)cs2)c1,-29.3,-6.23%
CC1Cc2ccccc2N1S(=O)(=O)c1cccc(C(=O)N2CCN(c3ncccn3)CC2)c1 (stereo not given),16.5,77.4% (active)
Cc1c(O)ccc(/C(Cc2ccc3ccccc3n2)=N\N)c1O,-105,-61.3%
CC(=O)c1cn(CCOc2cc(C)ccc2C)c2ccccc12,-27,33.7% (active)
Cc1cccc(C)c1NC(=O)CNC(=O)Cc1c[nH]c2ccccc12,-0.57,-1.35%
COc1ccc(CNC(=O)c2cc3c(C)nc4ccccc4c3o2)c(OC)c1,-5.62,22.3%
O=C(NNC(=O)c1ccccc1O)c1ccc(Cl)c(S(=O)(=O)N2CCc3ccccc32)c1,8.03,14.9%
CCOC(=O)CNC(c1ccccc1)c1cc(Br)ccc1NC(C)=O (stereo not given),-0.66,4.71%
